# The campaign covered roughly 310,000 compounds. About 14,000 (4.5%) showed an effect of 50% or more. Effects have a minus sign here. Only a selection was taken, and strong results are over-represented in it overall.
# Biological target: human ether-à-go-go-related gene (hERG) potassium channel (human, UniProt Q12809)
# Experiment: primary screen, population patch clamp on CHO cells stably expressing hERG; higher = less effect of the substance
# 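Note: peak tail current of the secondary pulse compared with the same well before compound.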
# human ether-à-go-go-related gene (hERG) potassium channel, sequence (Q12809 whole entry, looked up): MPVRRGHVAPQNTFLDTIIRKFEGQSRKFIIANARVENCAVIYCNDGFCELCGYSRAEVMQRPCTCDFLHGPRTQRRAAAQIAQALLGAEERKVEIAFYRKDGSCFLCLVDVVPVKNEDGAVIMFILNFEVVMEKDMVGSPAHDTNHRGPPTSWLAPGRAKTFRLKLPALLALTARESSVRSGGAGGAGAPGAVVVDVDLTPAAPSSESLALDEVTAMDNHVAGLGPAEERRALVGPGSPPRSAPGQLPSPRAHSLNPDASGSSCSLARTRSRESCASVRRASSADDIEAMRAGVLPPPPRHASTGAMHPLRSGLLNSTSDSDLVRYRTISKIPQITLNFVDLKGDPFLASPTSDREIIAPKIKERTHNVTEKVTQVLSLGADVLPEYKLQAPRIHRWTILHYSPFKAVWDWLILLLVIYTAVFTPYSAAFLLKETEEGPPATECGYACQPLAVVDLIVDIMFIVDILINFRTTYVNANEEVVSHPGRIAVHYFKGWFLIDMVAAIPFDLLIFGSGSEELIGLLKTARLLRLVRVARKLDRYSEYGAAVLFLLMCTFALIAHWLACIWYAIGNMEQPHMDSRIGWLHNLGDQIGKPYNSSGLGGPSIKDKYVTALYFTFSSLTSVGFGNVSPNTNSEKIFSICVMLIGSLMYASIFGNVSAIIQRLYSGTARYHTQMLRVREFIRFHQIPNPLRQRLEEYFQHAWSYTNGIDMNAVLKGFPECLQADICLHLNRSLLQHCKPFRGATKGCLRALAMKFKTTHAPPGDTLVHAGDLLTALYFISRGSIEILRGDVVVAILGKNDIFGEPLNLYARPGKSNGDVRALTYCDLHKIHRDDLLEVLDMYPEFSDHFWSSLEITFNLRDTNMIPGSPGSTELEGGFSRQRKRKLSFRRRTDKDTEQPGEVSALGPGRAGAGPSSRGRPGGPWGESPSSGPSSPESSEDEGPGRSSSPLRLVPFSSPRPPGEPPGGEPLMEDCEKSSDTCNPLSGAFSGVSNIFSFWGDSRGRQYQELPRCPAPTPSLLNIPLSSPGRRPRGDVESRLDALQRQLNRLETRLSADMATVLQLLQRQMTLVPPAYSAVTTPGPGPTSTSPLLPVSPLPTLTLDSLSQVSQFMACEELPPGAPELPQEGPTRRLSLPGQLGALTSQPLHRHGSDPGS
row,Structure (SMILES),"hERG current change (%, negative = inhibition) at 10uM [%]"
1,Cc1ccc(S(=O)(=O)N2CCN(CC(=O)N/N=C/c3ccco3)CC2)cc1,-33
2,C#CCN1CCN(c2cccc(C(F)(F)F)c2)CC1,8.78
3,O=C(c1ccc2nsnc2c1)N1CCN(c2ccc([N+](=O)[O-])cc2)CC1,-75.5
4,Cc1noc(C)c1S(=O)(=O)N1CCN(c2ccc([N+](=O)[O-])cc2)CC1,-69
5,C=CCNC(=O)c1cc(-c2ccc(Br)cc2)on1,1.88
6,COC(=O)c1ccccc1NC(=O)c1ccccc1OC,-23.1
7,CC1CCCCC1NC(=O)c1ccc2c(c1)OCCO2 (stereo not drawn),3.51
8,Cc1ccc(S(=O)(=O)N2CCN(C(=O)CCC(=O)N3CCc4ccccc43)CC2)cc1,-62.2
9,Cc1nc(NCc2ccccc2)c2cc[nH]c2n1,21
10,Cc1cccc(NC(=O)[C@@H](NC(=O)[C@@H]2Cc3ccccc3CN2)C(C)C)c1,-62.4
11,COc1ccc2cc1Oc1ccc(cc1)C[C@H]1c3cc(c(OC)cc3CCN1C)Oc1c(O)c(OC)cc3c1[C@H](C2)N(C)CC3,-47.7
12,Cc1ccccc1NC(=O)c1oc(=O)c2ccccc2c1-c1ccccc1,-1.57
13,CC(C)OCCCNC(=O)c1cccs1,-9.39
14,COCC(=O)NCCNc1nc2ccc(C)cc2cc1C,-24.9
15,COc1cc(CNCCSc2nnnn2C)cc(Br)c1OCc1ccccc1.Cl,-56.3
16,CN1C(C(=O)NCCc2cccs2)CC2Cn3c(nc4ccccc43)C21 (stereo not drawn),-27.3
17,Cl.O=C(CCS(=O)(=O)c1ccccc1)N(CCCN1CCOCC1)c1nc2ccccc2s1,-14.1
18,CCN(CC)CCNC(=O)Cn1c(C)cc2ccccc2c1=O,1.83
19,O=C(CNC(=O)/C(=C\c1ccc(F)cc1)NC(=O)c1ccccc1)OCc1ccccc1,-80.7
20,CS(=O)(=O)N(CC(=O)N1CCN(Cc2ccc3c(c2)OCO3)CC1)c1ccc2c(c1)OCO2,-58.9
21,COc1ccc(OC)c(S(=O)(=O)Nc2cccc(-c3ccc4nncn4n3)c2)c1,18.7
22,Cc1ccc(C)c(NC(=S)NNC(=O)c2csc(C)c2C)c1,1.72

row,Structure (SMILES),"hERG current change (%, negative = inhibition) at 10uM [%]"
1,COc1cc(CN(C)Cc2nc3cc(C(F)(F)F)ccc3c(=O)[nH]2)ccc1OC(F)F,-66.5
2,CCOc1ccc(C(CC(=O)O)NC(=O)c2ccco2)cc1 (stereo not drawn),11
3,CSC1=N/C(=C\c2ccccc2C)C(=O)S1,23.9
4,O=C(COc1ccc2ccccc2c1)N1CCN(C2CCN(Cc3ccccc3)CC2)CC1,-77.7
5,COc1cccc(-n2c(-c3ccco3)nc3nc4ccccc4nc32)c1,18.4
6,COc1cc(-c2ccc(NC(=O)NC3CC3)c(OC)c2)ccc1NC(=O)NC1CC1,27.9
7,CCOc1cc(C(=O)Nc2ccc([N+](=O)[O-])cn2)cc(OCC)c1OCC,-29
8,CC(=O)c1cccc(Nc2cc(C)nc3c(C)cccc23)c1.Cl,-72.8
9,CC(C)CCNC(=O)CN(Cc1ccccc1)C(=O)CCC(=O)Nc1ccccn1,-19.7
10,CCC(C)(C)NC(=O)CSc1nc(Cc2ccccc2)nc2ccccc12,11.5
11,COc1ccc(CN(Cc2ccccn2)S(=O)(=O)c2ccc(-n3cnnn3)cc2)cc1,-72.7
12,COc1ccc(CNC(=O)c2c(C)cc(=O)oc2C)cc1,-26.8
13,COc1ccc(S(=O)(=O)Cc2ccc(C(=O)NC3CCC(C)CC3)o2)cc1 (stereo not drawn),-15.8
14,COc1ccc(C(CNCC(O)COc2c(C)ccc(C)c2C)N(C)C)cc1 (stereo not drawn),-44.1
15,CCN(CC)CCOCCOc1ccccc1F,-3.91
16,COc1ccc(C(=O)Nc2ccccc2N2CCOCC2)cc1S(=O)(=O)N1CCCC1,-24.5
17,O=C(Nc1ccc(OCC(F)(F)C(F)F)c(C(F)(F)F)c1)c1ccccc1O,9.65
18,Cc1nc(NCC(c2ccccc2)N(C)C)c2c(C)c(C)sc2n1 (stereo not drawn),-77.1
19,CCN(CC)S(=O)(=O)c1ccc(C(=O)NC(C)(C)C)cc1,19.1
20,COc1ccccc1S(=O)(=O)Cc1ccc(C(=O)NC2CC2)o1,18.5
21,COC(=O)c1c(-c2ccc(F)cc2)csc1NC(=O)c1ccco1,22.9
22,Br.CCOC(=O)CN1C2=NCCCN2c2ccccc21,2.95

row,Structure (SMILES),"hERG current change (%, negative = inhibition) at 10uM [%]"
1,OCC1(Cc2ccccc2F)CCCN(CC2CCCCC2)C1 (stereo not drawn),-37.7
2,Cc1ccc(C(=O)N/C(=C\c2cccc([N+](=O)[O-])c2)C(=O)NC(Cc2ccccc2)C(=O)O)cc1 (stereo not drawn),15.3
3,Cc1ccc(NC(=O)CN(C)C(=O)CSc2nc3ccccc3o2)cc1,-20.5
4,CC(c1ccccc1)n1c(N2CCNCC2)nc2c1c(=O)[nH]c(=O)n2C (stereo not drawn),6.32
5,COc1cc(O)oc1C=Nc1ccccc1,-18.3
6,COc1ccc(-c2cn3cc(C(F)(F)F)cc(Cl)c3n2)cc1,9.73
7,CCc1cc(=O)oc2c3c(cc(OCC(=O)NC4CC4)c12)OC(C)(C)CC3,-13.9
8,COc1ccc(Cl)cc1S(=O)(=O)N1CCC(C(=O)NCc2ccccn2)CC1,-7.12
9,Cc1c(C(=O)N2CCN(c3ccccc3)CC2)sc2nc3n(c(=O)c12)CCC3,6.84
10,CCN(CC)CCCN=Cc1c(O)n(-c2c(C)cccc2C)c(=O)c2ccccc12,-34.2
11,Cc1c(Br)c([N+](=O)[O-])nn1CC(=O)N1CCN(C23CC4CC(CC(C4)C2)C3)CC1,-38.1
12,Cc1sc2nc3c4ccccc4c(NCc4ccco4)nn3c(=O)c2c1C,-56.6
13,Cc1ccc(NC(=S)NCCN(C2CCCCC2)C2CCCC2)cc1C,-68.1
14,O=C(Cc1ccccc1F)OCN1C(=O)c2ccccc2C1=O,21.5
15,Cc1cccc(NC(=O)CSc2nnc(-c3cc(C)[nH]n3)n2N)c1,-29.1
16,Cc1ccc(C2=NS(=O)(=O)N(C)C(C(=O)NCc3ccccc3)=C2)cc1,-0.52
17,NC(=O)c1ccc(NC(=O)CSc2nnc(-c3ccncc3)n2Cc2ccco2)cc1,2.42
18,O/N=C/c1ccc(OCc2ccccc2F)c(Cl)c1,2.95
19,O=C(NCCN1C(=O)S/C(=C\c2cccs2)C1=O)c1ccc(=O)[nH]c1,-15.5
20,COCCCNc1nc2c(c(=O)[nH]c(=O)n2C)n1CC(O)COc1cccc(C)c1 (stereo not drawn),-2.66
21,CCOC(=O)Cn1c(=O)n(CC(=O)OCC)c2ccccc21,12.3
22,O=C(Nc1cccc(NC(=O)c2ccccc2Cl)c1)c1ccc([N+](=O)[O-])o1,-16.4

row,Structure (SMILES),"hERG current change (%, negative = inhibition) at 10uM [%]"
1,CCOC(=O)c1cnc2c(OC)cccc2c1Oc1ccccc1,3.3
2,CSc1ccccc1C(=O)C1CCCN(Cc2ccccn2)C1 (stereo not drawn),-12.6
3,CC1Nc2ncnc(N3CCN(c4ccccn4)CC3)c2N(Cc2ccccc2)C1=O.O=C(O)C(F)(F)F (stereo not drawn),-19.8
4,COc1cccc(NCc2nnc(SCC(=O)NC3CCS(=O)(=O)C3)n2C2CCCCC2)c1 (stereo not drawn),12.7
5,COC(=O)C(c1ccccc1)N1CCCCCC1.Cl (stereo not drawn),10.8
6,C/C=C/c1ccc(OCC(=O)O)c(OC)c1,12.4
7,CCNc1nc(NCC)nc(N/N=C/c2ccc(Br)cc2)n1,-74.6
8,COc1ccc([N+](=O)[O-])cc1NCc1ccccc1.O=C(O)C(=O)O,2.96
9,CC(=O)c1ccc(N2CCN(C(=O)c3ccco3)CC2)c(F)c1,-25.2
10,CC(O)CNc1nc2c(c(=O)n(C)c(=O)n2C)n1Cc1cccc(C(F)(F)F)c1 (stereo not drawn),-12.9
11,CCOc1ccc(N(CC)C(=O)CCS(=O)(=O)c2cccc3nonc23)cc1,-4.92
12,CCc1cc(Cn2nc(-c3ccccc3)cc2C(=O)NCC2CC2)on1,-51.8
13,O=c1cc(N2CCN(c3ccccc3)CC2)[nH]c(=O)n1Cc1ccc(F)cc1,-25.9
14,Cc1cc2nc3n(c2cc1C)CC1CC(C(=O)NCCc2cccs2)N(C)C31 (stereo not drawn),-38.5
15,CCOc1[nH]n(-c2ccccc2)c(=O)c1C=NCC(=O)OC,-18.8
16,CCN(C(=O)COC(=O)c1cccnc1Nc1cccc(C(F)(F)F)c1)C1CCS(=O)(=O)C1 (stereo not drawn),-51
17,CC(/C=N/NC(=O)c1nn(C)c(C)c1Br)=C\c1ccccc1,-53.8
18,COc1cc(C(CCN2CCCCC2)c2c(OC)cc(OC)c3c(C)cc(=O)oc23)cc(OC)c1OC (stereo not drawn),-99.6
19,COC(=O)c1cc(-c2ccc(OC)c(OC)c2)c2c(=O)[nH]c(=O)n(C)c2n1,21.3
20,CN(C)S(=O)(=O)Nc1ccccn1,16.5
21,CCC1(c2ccccc2)NC(=O)N(CC(=O)Nc2ccccc2C(=O)NC2CC2)C1=O (stereo not drawn),-7.31

# Reference: PMC4336329 (PLoS ONE, 2015)
